Test system: U-2932
Test: growth inhibition by drug alone (1 - RLU/untreated control) (fraction); higher = stronger inhibition
Conditions: 177Lu-lilotomab satetraxetan 0 ug/ml
Protocol: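 U-2932 ABC-DLBCL cells were pretreated or not for 18 h with 1 ug/ml 177Lu-lilotomab satetraxetan (600 MBq/mg), washed and seeded (3000 cells/well) on 384-well plates pre-printed with the Selleck Cambridge Cancer Compound library. Viability was read by RealTime-Glo luminescence on days 3-6 after seeding. Effect = 1 - RLU/mean RLU of the 48 untreated no-drug control wells per plate; Bliss score = (M-E)/(1-Fa), with E the expected Bliss-additive effect.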

| Compound | growth inhibition by drug alone (10 nM, time (day): 3) | growth inhibition by drug alone (10 nM, time (day): 4) | growth inhibition by drug alone (10 nM, time (day): 5) | growth inhibition by drug alone (10 nM, time (day): 6) | growth inhibition by drug alone (1000 nM, time (day): 3) | growth inhibition by drug alone (1000 nM, time (day): 4) | growth inhibition by drug alone (1000 nM, time (day): 5) | growth inhibition by drug alone (1000 nM, time (day): 6) |
| --- | --- | --- | --- | --- | --- | --- | --- | --- |
| C[C@@H](Oc1cc(-n2cnc3ccc(CN4CCN(C)CC4)cc32)sc1C(N)=O)c1ccccc1C(F)(F)F | 0.444 | 0.458 | 0.438 | 0.516 | 0.94 | 0.961 | 0.973 | 0.981 |
| CS(=O)(=O)N1CCc2c(-c3cnc(N)nc3)nc(N3CCOCC3)nc21 | 0.149 | 0.108 | -0.0352 | -0.0152 | 0.351 | 0.362 | 0.336 | 0.366 |
| C[C@@H](N)[C@H]1CC[C@H](C(=O)Nc2ccncc2)CC1 | -0.00242 | -0.0313 | -0.0598 | -0.119 | -0.0269 | -0.0273 | -0.115 | -0.0522 |
| N#Cc1ccc(COC[C@H]2O[C@@H](n3c(NCc4ccc(Cl)c(Cl)c4)nc4c(N)ncnc43)[C@H](O)[C@@H]2O)cc1 | 0.115 | 0.0829 | -0.00792 | -0.0103 | 0.0695 | 0.0449 | -0.0886 | -0.0586 |
| CC(C)c1ccc(Cn2ccc3c4c(N)nc(NC5CC5)nc4ccc32)cc1 | 0.155 | 0.138 | 0.0759 | 0.0356 | 0.976 | 0.977 | 0.982 | 0.985 |

— the supplement of paper PMC6897291
